Sampled rows, rich in hits. Any-hit rate of the full collection: about 28%.
Pyk2 oligo antag: blocks oligomerization of human Pyk2 in cells; Q14289; Q293 cells, Pyk2 FERM NanoBiT luminescence; stronger effect = lower value; z-score (the deposit names both 25 µM and 10 µM); 0.83% of 99,000 active; AID 1347419;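 active means Z-score of -3 or lower, scaled per plate to the spread of control and sample wells; inactive means z-score above -3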;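 further: negative z-score means lost luminescence so less FERM oligomerization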
CYP2C19 inhib: inhibitors of human CYP2C19; P33261; inhibition, % at 5 µM; 21% of 96,000 active; CYP2C19 Supersomes, luciferin-H EGE luminescence, 30 min; AID 778;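 active means CYP2C19 inhibition above a set limit at 5 µM in the primary screen, cut at about 50% in these data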;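 further: plate controls were negative control wells for no effect and 2.5 mM tranylcypromine positive control for full effect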
Target sequence (P33261 whole entry, looked up): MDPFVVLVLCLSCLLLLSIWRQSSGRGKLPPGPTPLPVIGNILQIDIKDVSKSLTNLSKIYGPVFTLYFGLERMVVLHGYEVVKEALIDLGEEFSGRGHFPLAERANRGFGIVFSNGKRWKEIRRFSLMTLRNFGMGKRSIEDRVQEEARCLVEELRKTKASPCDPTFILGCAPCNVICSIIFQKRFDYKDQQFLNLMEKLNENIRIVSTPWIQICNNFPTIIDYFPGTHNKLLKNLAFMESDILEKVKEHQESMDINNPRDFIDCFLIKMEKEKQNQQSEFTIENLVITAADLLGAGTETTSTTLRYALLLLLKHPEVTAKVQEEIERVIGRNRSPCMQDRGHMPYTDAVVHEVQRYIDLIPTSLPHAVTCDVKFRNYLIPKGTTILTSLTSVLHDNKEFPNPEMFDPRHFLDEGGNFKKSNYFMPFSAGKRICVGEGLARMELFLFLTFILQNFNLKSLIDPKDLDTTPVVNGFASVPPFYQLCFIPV
CYP2C9 act: CYP2C9 (human) activation; 1.4% of 96,000 active; P11712; activation factor at 5 µM; recombinant CYP2C9, luciferin-H conversion, luminescence; stronger effect = higher value; factor 1 = untreated enzyme, 0 = blocked;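 active means activation factor of 2 or more for CYP2C9 at a 5 µM dose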;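 further: 0 = sulfaphenazole-blocked wells and 1 = vehicle-only wells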
CYP2C19 activ: activators of human cytochrome P450 2C19; P33261; AID 1025; activation factor at 5 µM; recombinant CYP2C19, luciferin-H EGE luminescence; stronger effect = higher value; 0 = fully inhibited enzyme, 1 = untreated enzyme; 96,000 tested, under 10 active;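 active means activation factor of at least 2 at 5 µM in the primary screen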;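 further: 0 = wells with 2.5 mM tranylcypromine and 1 = vehicle-only wells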
CYP2C9 inhib: human CYP2C9 inhibition; P11712; CYP2C9 Supersomes, luciferin-H conversion, luminescence; inhibition, % at 5 µM; 20% of 96,000 active; AID 777;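 active means blocking of liver enzyme CYP2C9 beyond about 50% at 5 µM, limit read from the data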
An asterisk follows results filed as active; . = not tested or not shown.

SMILES | Pyk2 oligo antag | CYP2C19 inhib | CYP2C9 act | CYP2C19 activ | CYP2C9 inhib
Cc1cc(N2CCOCC2)nc(-c2ccc([N+](=O)[O-])cc2)n1 | 0.04 | 22 | 0.9 | 0.8 | 12
O=C(Nn1cnnc1)c1cc2c(s1)CCCCC2 | 1 | 72* | 0.8 | 0.3 | 16
CCOC(=O)C1CCCN(c2ncnc3c2cnn3-c2cccc(C)c2)C1 (stereo not drawn) | 0.42 | 14 | 0.8 | 0.9 | 23
Cc1ccc(NC(=O)CCSc2nnc3ccccn23)cc1 | 0.41 | 55* | 0.9 | 0.5 | 12
Cc1ccc(C)c(C(C)NC(=O)C2C3CCC(O3)C2C(=O)O)c1 (stereo not drawn) | . | 5 | 0.9 | 0.9 | 6
O=C(CN1CCN(c2ccccn2)CC1)Nc1ccc(OCc2ccccc2)cc1 | -0.02 | 8 | 0.7 | 0.9 | 31
COc1ccc(CCNc2oc(COc3ccccc3F)nc2C#N)cc1 | -0.52 | 94* | 0 | 0.1 | 97*
Cc1ccc([N+](=O)[O-])cc1-c1ccc2cccc(C)c2n1 | -0.15 | 16 | 1 | 0.8 | -5
CCOC(=O)c1cc2c(nc1N)CC(C)(C)OC2 | 0.63 | . | . | . | .
CN(Cc1ccccc1)Cc1c[nH]c2ccccc12 | 0.02 | 88* | 1 | 0.1 | 4
CCOc1ccc(C2Oc3nc(SC)nnc3-c3ccccc3N2C(C)=O)cc1OC (stereo not drawn) | . | 2 | 0.8 | 1 | 15
COc1ccccc1N1CCN(S(=O)(=O)c2ccccc2F)CC1 | -0.55 | 64* | 0.4 | 0.4 | 64*
CCCc1cc(=O)[nH]c(SCc2ccccc2)n1 | 1.5 | 47 | 0.4 | 0.5 | 62*
CCOc1ncccc1C(=O)Nc1ccccc1C(=O)NCc1ccc2c(c1)OCO2 | -0.68 | 48 | 0.3 | 0.5 | 75*
Cc1ccc2cc(CN(CCN3CCOCC3)Cc3nnnn3Cc3ccco3)c(=O)[nH]c2c1C | 1.6 | 38 | 0.3 | 0.6 | 69*
COc1ccc(NC(=O)N2CCCc3ccccc32)cc1 | 0.36 | 69* | 0.7 | 0.3 | 30
CCOC(=O)C1CCCN(C(=O)c2cc3nc(-c4ccc5c(c4)OCO5)cc(C(F)(F)F)n3n2)C1 (stereo not drawn) | 1.6 | 45 | 0.4 | 0.5 | 56*
C=CCn1c(SCC(=O)N2CCc3ccccc3C2)nc2sc(C)cc2c1=O | -0.97 | 63* | 0 | 0.4 | 96*
CCOC(=O)/C(C#N)=C1/C=CN(Cc2ccccc2)C=N1 | 0.51 | 68* | 0.4 | 0.3 | 57*
Cc1ccc(CN2C(=O)CCC2C(=O)NC(C)C)cc1 (stereo not drawn) | -0.26 | 0 | 1.1 | 1 | -7
COc1cc(NC(=O)c2ccc(-c3ccc(Br)cc3)o2)ccc1NC(=O)C(C)C | -1.1 | 54* | 0.6 | 0.5 | 43
C=CCSc1nnc(NC(=O)CSc2nc3ccccc3o2)s1 | 1.7 | 59* | 0.2 | 0.4 | 82*
Cn1c(/C=N/n2cnnc2)nc2ccccc21 | 0.33 | 1 | 1.2 | 1 | -16
COC(=O)c1nn(-c2ccccc2)c(Sc2ccc(Br)cc2)c1/C=N/O | -1.1 | 39 | 0.3 | 0.6 | 73*
N#Cc1c(SCc2ccccc2)nc(N2CCOCC2)c2c1CCCC2 | -1.8 | 35 | 0.1 | 0.7 | 92*
SMILES | Pyk2 oligo antag | CYP2C19 inhib | CYP2C9 act | CYP2C19 activ | CYP2C9 inhib
CC1CC(C)CN(c2nc3c(c(=O)n(C)c(=O)n3C)n2C)C1 (stereo not drawn) | 0.08 | 2 | 1 | 1 | -1
COc1ccc(CNC(=O)CN(Cc2ccccc2)C(=O)c2csnn2)cc1 | 0 | 32 | 0.7 | 0.7 | 26
COc1ccc(C2C(=O)N(CCc3ccccc3)CC(=O)N2C2CCCC2)cc1 (stereo not drawn) | 2.8 | 22 | 0.9 | 0.8 | 12
O=C(Nc1cc(C(F)(F)F)ccc1N1CCCC1)c1cccnc1 | 0.26 | 43 | 0.6 | 0.6 | 43
CC1CCN(CCNC(=O)CN(C)S(=O)(=O)c2cccc3nsnc23)CC1 | 0.68 | -12 | 1 | 1.1 | -5
CC(SCc1ccccc1)C(=O)Nc1ccc2c(c1)OCO2 (stereo not drawn) | 2.1 | 98* | 0.3 | 0 | 73*
COC(=O)C(O)(CC(=O)Nc1cc(OC)c(OC)c(OC)c1)C(F)(F)F (stereo not drawn) | 0.46 | . | . | . | .
CS(=O)(=O)N(CC(=O)N1CCC(C(N)=O)CC1)c1ccc(Cl)c(C(F)(F)F)c1 | 0.21 | -5 | 1 | 1.1 | -4
O=C(/C=C/Nc1ccc(F)cc1)c1ccco1 | 0.15 | 3 | 1 | 1 | 3
COc1ccc(-c2cc(C3CCN(c4ccc(C(C)=O)cc4[N+](=O)[O-])CC3)[nH]n2)cc1 | -3.2* | 84* | 0.3 | 0.2 | 65*
COc1ccc(C(=O)Nc2cc(C(F)(F)F)ccc2-n2cnc3ccccc32)cc1 | -1.1 | . | . | . | .
O=C(Nc1ccc2c(c1)OCO2)c1c(F)c(F)c(F)c(F)c1F | 0.3 | 38 | 1 | 0.6 | 0
COC1CCCCC1NS(=O)(=O)c1ccc(Cl)cc1 (stereo not drawn) | . | 94* | 0.7 | 0.1 | 28
Cc1ccc(S(=O)(=O)NC(c2ccccc2)C(C)C(=O)n2nc(C)cc2C)cc1 (stereo not drawn) | -0.7 | 100* | 0.5 | 0 | 50
COc1ccc(COc2ccsc2C(=O)Nc2ccc(Cl)c(Cl)c2)cc1 | 1.1 | 34 | 0.4 | 0.7 | 55*
O=C(O)CCSc1nnc(-c2cccnc2)n1-c1ccccc1 | 0.27 | -1 | 1 | 1 | -4
O=C(CSc1ccc2nnc(-c3cccnc3)n2n1)NCc1ccc2c(c1)OCO2 | . | -13 | 0.9 | 1.1 | 11
COc1cccc(C(=O)Nc2nc(-c3ccc(S(=O)(=O)N4CCOCC4)cc3)cs2)c1 | -3.3* | 30 | 0.2 | 0.7 | 83*
Cc1ccc(S(=O)(=O)c2c(N)n(/N=C/c3ccco3)c3nc4ccccc4nc23)cc1C | -1.2 | 23 | 0.5 | 0.8 | 51*
COc1ccccc1S(=O)Cc1ccc(C(=O)NC2CCCC2)o1 (stereo not drawn) | . | 13 | 0.5 | 0.9 | 55*
COC(=O)c1ccc(C2C(C(C)=O)=C(O)C(=O)N2CCO)cc1 (stereo not drawn) | 1.4 | 0 | 1 | 1 | 3
Cc1noc(/C=C/N(C)C)c1S(=O)(=O)N1CCCC(C(=O)NCc2ccccc2Cl)C1 (stereo not drawn) | -0.27 | 24 | 0.2 | 0.8 | 78*
O=C1c2ccccc2C(=O)N1CCc1nc(-c2cccnc2)no1 | 1.7 | 51* | 0.7 | 0.5 | 26
CCC(=O)N=c1sc2c(C)cc(C)cc2n1CC(=O)OC | . | 26 | 1 | 0.7 | -3

High-throughput results from PubChem BioAssay.
